Measurements: the supplement of paper PMC3545927
Some of the results follow. The true hit rate is not given.

Molecular target: furin, P09958
Assay: furin cleavage Z-score vs untreated control; higher = more cleavage, active = 3.5 or more, inactive = 1 or less, 8 variable residues between constant flanks
Method in brief: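 Magnetic beads held 8-mer peptides by the N-terminus, each fused to a cDNA oligonucleotide, and purified furin was added for 7.5, 15 or 30 min. Released DNA was sequenced after PCR adapter tagging. The cleavage Z-score is the log count relative to furin-free reactions, lowess-adjusted and divided by median absolute deviation.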
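Further: purified furin at 1:10 enzyme:substrate in 50 mM HEPES pH 7.5.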

furin, P09958, sequence (P09958 whole entry): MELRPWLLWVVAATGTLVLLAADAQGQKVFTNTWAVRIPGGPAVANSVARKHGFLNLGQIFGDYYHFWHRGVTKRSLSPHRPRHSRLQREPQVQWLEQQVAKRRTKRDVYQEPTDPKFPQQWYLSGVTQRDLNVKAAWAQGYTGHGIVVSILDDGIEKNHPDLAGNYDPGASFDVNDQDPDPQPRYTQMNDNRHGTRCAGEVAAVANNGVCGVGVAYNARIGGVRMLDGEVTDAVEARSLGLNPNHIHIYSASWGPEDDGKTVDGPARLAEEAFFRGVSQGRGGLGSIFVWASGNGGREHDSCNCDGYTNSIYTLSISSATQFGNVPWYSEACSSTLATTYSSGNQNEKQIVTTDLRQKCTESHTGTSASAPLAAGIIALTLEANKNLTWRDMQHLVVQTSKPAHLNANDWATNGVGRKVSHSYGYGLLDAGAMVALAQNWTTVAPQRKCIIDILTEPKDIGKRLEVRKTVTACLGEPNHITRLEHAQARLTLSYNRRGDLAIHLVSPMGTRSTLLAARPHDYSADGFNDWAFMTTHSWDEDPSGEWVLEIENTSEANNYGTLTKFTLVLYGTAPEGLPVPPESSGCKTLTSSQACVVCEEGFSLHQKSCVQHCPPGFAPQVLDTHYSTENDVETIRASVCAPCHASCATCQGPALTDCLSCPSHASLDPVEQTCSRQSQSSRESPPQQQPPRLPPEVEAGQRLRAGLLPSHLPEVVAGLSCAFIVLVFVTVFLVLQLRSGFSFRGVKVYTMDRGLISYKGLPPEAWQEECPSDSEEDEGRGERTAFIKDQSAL

| Sequence | furin cleavage Z-score (7.5 min) | furin cleavage Z-score (15 min) | furin cleavage Z-score (30 min) |
| --- | --- | --- | --- |
| CAMEECDQHLAGNASASA [HC32] | -1.25 (inactive) | -0.295 (inactive) | 0.17 (inactive) |
| CAGKAIPLEVAGNASASA [HC849] | -0.874 (inactive) | -0.849 (inactive) | -0.983 (inactive) |
| CAEVVGSTWVAGNASASA [HC122] | -0.227 (inactive) | 0.0769 (inactive) | 0.871 (inactive) |
| CASTDCSAHLAGNASASA [HC2511] | -0.745 (inactive) | -1.14 (inactive) | 1.19 |
| CAPHRRRRRGAGNASASA [FS-555] | 5.9 (active) | 4.87 (active) | 5.4 (active) |
| CATPPRERRGAGNASASA [FS-1095] | -0.768 (inactive) | -0.415 (inactive) | -0.163 (inactive) |
| CAAPKRRRRGAGNASASA [FS-323] | 4.98 (active) | 4.92 (active) | 3.74 (active) |
| CAAPARERRGAGNASASA [FS-6] | 7.34 (active) | 8.29 (active) | 7.48 (active) |
| CAVIPVRRRGAGNASASA [HC730] | -0.464 (inactive) | 0.132 (inactive) | -0.326 (inactive) |
| CALFRRRRRGAGNASASA [FS-606] | 5.12 (active) | 5.02 (active) | 5.06 (active) |
| CAPGHLRRRGAGNASASA [FS-1046] | -0.0765 (inactive) | 0.0326 (inactive) | 0.261 (inactive) |
| CAHGLVSFLVAGNASASA [HC542] | 0.693 (inactive) | -0.401 (inactive) | 0.576 (inactive) |
| CAVDYPYRLWAGNASASA [HC465] | 0.139 (inactive) | 0.651 (inactive) | 1.32 |
| CATGPCSGSWAGNASASA [HC1856] | -0.371 (inactive) | -0.739 (inactive) | -1.48 (inactive) |
| CARLKKFQEAAGNASASA [FS-2987] | -0.948 (inactive) | -1.1 (inactive) | -1.63 (inactive) |
| CAGENLYFQSAGNASASA [TV1] | -1.03 (inactive) | -1.63 (inactive) | -0.511 (inactive) |
| CAPINAYTTGAGNASASA [HC1191] | 0.157 (inactive) | 0.17 (inactive) | 0.965 (inactive) |
| CAAESRACRGAGNASASA [FS-742] | -0.725 (inactive) | -0.739 (inactive) | -0.66 (inactive) |
| CAAERRHYRPAGNASASA [FS-969] | 0.389 (inactive) | 0.437 (inactive) | 0.0544 (inactive) |
| CACHRRMRRGAGNASASA [FS-404] | 10.7 (active) | 8.52 (active) | 8.21 (active) |
| CAAERRRRRGAGNASASA [FS-2] | 4.28 (active) | 3.26 | 2.64 |
| CADEVDNKVKAGNASASA [CS4] | -0.725 (inactive) | -1.22 (inactive) | -1.28 (inactive) |

| Sequence | furin cleavage Z-score (7.5 min) | furin cleavage Z-score (15 min) | furin cleavage Z-score (30 min) |
| --- | --- | --- | --- |
| CAPGAATAFVAGNASASA [HC1072] | 0.989 (inactive) | 1.72 | 0.199 (inactive) |
| CASVAATLGFAGNASASA [HC789] | 1.93 | 0.468 (inactive) | 0.352 (inactive) |
| CARVARRRRFAGNASASA [FS-1164] | 8.04 (active) | 10 (active) | 7.4 (active) |
| CAKDYRRIRFAGNASASA [FS-173] | 0.143 (inactive) | -0.374 (inactive) | 0.736 (inactive) |
| CATQVRRRRFAGNASASA [FS-1497] | 6.78 (active) | 10.5 (active) | 7.46 (active) |
| CAGLRRRRRFAGNASASA [FS-531] | 7.13 (active) | 8.7 (active) | 7.24 (active) |
| CAILTRRRRFAGNASASA [FS-1347] | 8.01 (active) | 8.67 (active) | 7.5 (active) |
| CARSADGRRFAGNASASA [FS-1654] | -0.463 (inactive) | -0.885 (inactive) | -0.419 (inactive) |
| CAGVLAALAAAGNASASA [HC993] | 1.76 | 0.568 (inactive) | -0.149 (inactive) |
| CASTPCSAYLAGNASASA [HC2549] | 0.127 (inactive) | -0.0969 (inactive) | 0.416 (inactive) |
| CAEVVTRTWVAGNASASA [HC150] | -0.769 (inactive) | -0.617 (inactive) | 1.23 |
| CAMEMCSQHLAGNASASA [HC1706] | 1.54 | 2.05 | 0.326 (inactive) |
| CALPDRRRRFAGNASASA [FS-1027] | 6.3 (active) | 8.87 (active) | 8.99 (active) |
| CASDFKTWLKAGNASASA [HC1155] | -1.27 (inactive) | -1.41 (inactive) | -0.384 (inactive) |
| CARRRRSLPGAGNASASA [FS-1788] | 6.91 (active) | 8.64 (active) | 6.57 (active) |
| CARRRRSLPRAGNASASA [FS-2797] | 4.48 (active) | 5.79 (active) | 7.11 (active) |
| CARRRRSLRRAGNASASA [FS-2454] | 3.55 (active) | 3.5 (active) | 6.12 (active) |
| CARRRSRNLGAGNASASA [HC217] | 4.75 (active) | 6.64 (active) | 6.07 (active) |
| CAIGGHYVQMAGNASASA [HC625] | 1.06 | 1.02 | -0.429 (inactive) |
| CAVILDSFDPAGNASASA [HC1286] | -0.325 (inactive) | -0.389 (inactive) | 1.13 |
| CAVVICSMSYAGNASASA [HC2024] | -0.215 (inactive) | -0.424 (inactive) | -0.762 (inactive) |
| CAEVPCHRWSAGNASASA [HC2388] | 0.964 (inactive) | 1.69 | 1.98 |
